This is an account of results in the supplement of paper PMC11001985.

Sequence of UniProt P46940 (P46940 whole entry): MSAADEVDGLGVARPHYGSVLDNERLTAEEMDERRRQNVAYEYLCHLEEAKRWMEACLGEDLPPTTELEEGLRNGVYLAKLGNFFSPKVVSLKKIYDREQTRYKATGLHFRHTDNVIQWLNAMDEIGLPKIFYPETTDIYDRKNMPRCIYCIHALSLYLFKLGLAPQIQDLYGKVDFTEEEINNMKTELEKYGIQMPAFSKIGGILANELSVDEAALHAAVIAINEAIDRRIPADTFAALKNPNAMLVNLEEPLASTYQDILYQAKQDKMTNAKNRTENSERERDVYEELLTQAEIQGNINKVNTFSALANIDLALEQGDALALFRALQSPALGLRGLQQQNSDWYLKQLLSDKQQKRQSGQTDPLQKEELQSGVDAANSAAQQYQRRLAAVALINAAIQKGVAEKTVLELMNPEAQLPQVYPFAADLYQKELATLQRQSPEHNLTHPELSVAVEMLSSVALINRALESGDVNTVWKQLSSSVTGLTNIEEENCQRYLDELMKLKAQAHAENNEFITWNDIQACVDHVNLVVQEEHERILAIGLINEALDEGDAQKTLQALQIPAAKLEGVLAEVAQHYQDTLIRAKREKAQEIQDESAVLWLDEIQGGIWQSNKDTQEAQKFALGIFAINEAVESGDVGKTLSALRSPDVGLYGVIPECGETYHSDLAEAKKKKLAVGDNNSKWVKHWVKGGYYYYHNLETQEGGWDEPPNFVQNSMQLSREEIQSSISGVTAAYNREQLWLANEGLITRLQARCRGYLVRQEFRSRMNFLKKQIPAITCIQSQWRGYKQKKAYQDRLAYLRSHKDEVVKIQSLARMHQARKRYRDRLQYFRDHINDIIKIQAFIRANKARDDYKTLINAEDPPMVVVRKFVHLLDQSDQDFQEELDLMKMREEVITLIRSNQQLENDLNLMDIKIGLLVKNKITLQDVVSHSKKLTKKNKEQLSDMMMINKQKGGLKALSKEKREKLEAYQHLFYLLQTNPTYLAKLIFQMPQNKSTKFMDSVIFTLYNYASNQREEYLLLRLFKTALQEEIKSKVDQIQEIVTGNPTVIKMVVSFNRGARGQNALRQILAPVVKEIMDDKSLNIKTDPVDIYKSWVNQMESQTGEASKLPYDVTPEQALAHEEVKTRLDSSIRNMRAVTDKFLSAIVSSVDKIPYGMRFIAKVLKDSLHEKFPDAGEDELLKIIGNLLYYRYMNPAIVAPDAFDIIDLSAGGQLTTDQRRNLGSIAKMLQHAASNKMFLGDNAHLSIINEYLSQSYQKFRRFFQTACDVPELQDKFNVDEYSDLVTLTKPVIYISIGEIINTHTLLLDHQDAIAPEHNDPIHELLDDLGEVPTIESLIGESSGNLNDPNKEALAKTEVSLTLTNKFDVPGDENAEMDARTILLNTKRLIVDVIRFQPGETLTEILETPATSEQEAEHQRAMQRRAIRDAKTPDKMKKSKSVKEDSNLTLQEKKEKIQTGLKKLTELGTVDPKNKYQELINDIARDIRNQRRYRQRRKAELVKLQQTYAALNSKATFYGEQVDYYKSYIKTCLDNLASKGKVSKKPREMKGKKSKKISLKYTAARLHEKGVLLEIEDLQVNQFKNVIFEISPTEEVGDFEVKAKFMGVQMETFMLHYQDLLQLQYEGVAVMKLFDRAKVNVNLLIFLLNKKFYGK
Sequence of UniProt P07237 (P07237 whole entry, looked up): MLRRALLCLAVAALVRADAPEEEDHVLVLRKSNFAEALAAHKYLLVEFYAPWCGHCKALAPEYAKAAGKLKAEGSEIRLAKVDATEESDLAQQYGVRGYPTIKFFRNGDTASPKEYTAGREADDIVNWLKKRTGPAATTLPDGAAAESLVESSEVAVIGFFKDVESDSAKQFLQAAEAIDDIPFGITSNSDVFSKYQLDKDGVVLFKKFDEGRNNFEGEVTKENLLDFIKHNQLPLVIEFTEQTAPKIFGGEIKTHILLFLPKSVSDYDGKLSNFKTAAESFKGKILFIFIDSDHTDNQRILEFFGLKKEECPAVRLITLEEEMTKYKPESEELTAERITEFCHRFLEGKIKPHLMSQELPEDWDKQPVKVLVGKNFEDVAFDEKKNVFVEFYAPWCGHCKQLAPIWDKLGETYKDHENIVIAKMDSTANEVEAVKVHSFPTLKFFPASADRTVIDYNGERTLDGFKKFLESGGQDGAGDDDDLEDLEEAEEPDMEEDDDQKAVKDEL
Sequence of UniProt P11413 (P11413 whole entry): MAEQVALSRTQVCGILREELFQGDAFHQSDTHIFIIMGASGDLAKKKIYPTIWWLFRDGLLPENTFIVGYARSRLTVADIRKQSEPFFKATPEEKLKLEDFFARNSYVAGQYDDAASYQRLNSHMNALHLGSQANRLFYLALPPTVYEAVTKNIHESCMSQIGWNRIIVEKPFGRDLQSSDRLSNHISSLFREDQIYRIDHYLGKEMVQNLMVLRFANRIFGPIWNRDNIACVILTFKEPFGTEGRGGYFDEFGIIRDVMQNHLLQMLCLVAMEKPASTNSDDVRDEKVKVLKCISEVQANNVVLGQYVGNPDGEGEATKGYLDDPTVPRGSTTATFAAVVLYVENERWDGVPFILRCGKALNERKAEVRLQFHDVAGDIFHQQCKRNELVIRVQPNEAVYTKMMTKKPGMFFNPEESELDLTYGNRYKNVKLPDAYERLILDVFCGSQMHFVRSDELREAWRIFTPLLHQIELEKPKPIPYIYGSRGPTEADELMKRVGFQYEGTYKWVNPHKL
Sequence of UniProt P11021 (P11021 whole entry): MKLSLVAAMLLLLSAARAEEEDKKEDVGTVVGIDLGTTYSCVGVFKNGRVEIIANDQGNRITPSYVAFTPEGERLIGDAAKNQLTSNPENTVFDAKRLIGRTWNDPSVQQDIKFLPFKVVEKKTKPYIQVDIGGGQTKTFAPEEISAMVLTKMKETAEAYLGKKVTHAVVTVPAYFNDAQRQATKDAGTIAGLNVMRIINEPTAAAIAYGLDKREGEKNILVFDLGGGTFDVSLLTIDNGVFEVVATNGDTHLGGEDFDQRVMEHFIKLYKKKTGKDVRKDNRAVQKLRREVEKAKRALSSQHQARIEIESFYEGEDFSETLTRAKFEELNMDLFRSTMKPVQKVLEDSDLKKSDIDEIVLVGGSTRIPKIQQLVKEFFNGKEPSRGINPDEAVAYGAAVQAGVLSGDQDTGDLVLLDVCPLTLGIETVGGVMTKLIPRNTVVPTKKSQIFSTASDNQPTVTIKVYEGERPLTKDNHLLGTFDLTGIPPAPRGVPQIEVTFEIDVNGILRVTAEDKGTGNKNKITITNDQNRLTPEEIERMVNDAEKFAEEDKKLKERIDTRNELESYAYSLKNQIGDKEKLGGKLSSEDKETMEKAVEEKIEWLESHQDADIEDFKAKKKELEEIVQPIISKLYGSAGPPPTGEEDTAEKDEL
Sequence of UniProt Q07021 (Q07021 whole entry): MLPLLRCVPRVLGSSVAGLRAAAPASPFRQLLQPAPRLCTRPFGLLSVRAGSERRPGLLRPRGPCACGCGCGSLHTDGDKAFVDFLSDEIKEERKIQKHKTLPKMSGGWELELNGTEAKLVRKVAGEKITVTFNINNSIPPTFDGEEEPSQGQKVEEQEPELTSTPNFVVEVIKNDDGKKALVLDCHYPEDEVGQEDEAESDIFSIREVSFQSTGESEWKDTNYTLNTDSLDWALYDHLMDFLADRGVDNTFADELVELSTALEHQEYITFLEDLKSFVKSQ
Sequence of UniProt P49368 (P49368 whole entry): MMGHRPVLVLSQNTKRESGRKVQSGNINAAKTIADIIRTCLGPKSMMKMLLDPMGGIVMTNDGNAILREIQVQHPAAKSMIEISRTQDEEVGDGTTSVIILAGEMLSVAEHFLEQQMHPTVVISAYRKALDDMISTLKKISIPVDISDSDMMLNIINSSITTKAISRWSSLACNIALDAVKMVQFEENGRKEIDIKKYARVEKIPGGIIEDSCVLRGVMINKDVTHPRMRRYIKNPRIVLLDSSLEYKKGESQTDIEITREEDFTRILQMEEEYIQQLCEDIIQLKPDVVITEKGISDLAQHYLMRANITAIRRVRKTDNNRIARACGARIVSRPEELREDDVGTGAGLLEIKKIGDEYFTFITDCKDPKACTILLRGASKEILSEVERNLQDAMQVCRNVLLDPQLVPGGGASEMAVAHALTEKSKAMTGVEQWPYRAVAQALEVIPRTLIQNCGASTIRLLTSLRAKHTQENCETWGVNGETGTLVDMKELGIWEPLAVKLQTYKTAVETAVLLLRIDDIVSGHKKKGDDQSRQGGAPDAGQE
Sequence of UniProt P08670 (P08670 whole entry): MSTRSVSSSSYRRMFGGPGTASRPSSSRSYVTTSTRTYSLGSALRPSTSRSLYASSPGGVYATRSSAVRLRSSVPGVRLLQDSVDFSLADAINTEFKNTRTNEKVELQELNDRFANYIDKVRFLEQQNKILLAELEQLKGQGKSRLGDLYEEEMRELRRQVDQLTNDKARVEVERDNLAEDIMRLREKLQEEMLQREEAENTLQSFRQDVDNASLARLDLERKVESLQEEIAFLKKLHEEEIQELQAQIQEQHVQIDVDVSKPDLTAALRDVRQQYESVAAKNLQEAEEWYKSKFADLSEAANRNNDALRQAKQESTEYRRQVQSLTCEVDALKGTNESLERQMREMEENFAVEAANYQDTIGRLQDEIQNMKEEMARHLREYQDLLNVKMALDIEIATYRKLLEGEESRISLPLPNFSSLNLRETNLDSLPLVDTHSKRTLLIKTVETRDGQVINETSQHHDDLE
Sequence of UniProt P21926 (P21926 whole entry): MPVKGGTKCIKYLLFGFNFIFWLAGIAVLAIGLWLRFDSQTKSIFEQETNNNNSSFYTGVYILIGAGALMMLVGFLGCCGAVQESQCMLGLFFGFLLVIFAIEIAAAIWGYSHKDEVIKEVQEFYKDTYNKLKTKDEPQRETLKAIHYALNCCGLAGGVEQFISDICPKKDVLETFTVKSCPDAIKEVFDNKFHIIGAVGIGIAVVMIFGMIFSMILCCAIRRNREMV

Compound in the assay: C#CCNC(=O)CCSSCCC(=O)NCCc1ccc(C=O)c(C=O)c1
The assay can be described thus: lysine labeling ratio R10:1 (500 µM / 50 µM probe), SILAC-ABPP in living cells; higher = lower intrinsic lysine reactivity toward the probe, active = 2 or less. Conditions: HeLa; probe concentrations 500 vs 50 µM. An outline of the steps: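 SILAC light and heavy living HeLa cells in PBS at room temperature were labelled with 50 µM or 500 µM of an alkyne-tagged, disulfide-linked lysine probe, with forward and reverse label swaps. Mixed lysates were clicked to biotin-azide, trypsin-digested, captured on neutravidin, DTT-released, alkylated and analysed by LC-MS/MS on a TIMS-TOF Pro. R is the filtered median high-probe/low-probe MS1 peptide ratio per lysine, then the median across forward and reverse replicates. Ratios are capped at 20.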
With “IQGAP1 (lysine site: K274) (UniProt P46940)”, the “lysine labeling ratio R10:1” value is 3.87 (inactive). The same measure for “HSPA5 (lysine site: K96) (UniProt P11021)”: 1.44 (active); for UniProt O43570 (lysine site: K279): 2.86 (inactive); for “TFRC (lysine site: K205) (UniProt P02786)”: 2.81 (inactive). With “HNRNPU (lysine site: K186) (UniProt Q00839)”, the “lysine labeling ratio R10:1” value is 4.06 (inactive).

On to “C1QBP (lysine site: K91) (UniProt Q07021)”, for which the “lysine labeling ratio R10:1” value was 0.97 (active). On to “DDX23 (lysine site: K204) (UniProt Q9BUQ8)”, for which the “lysine labeling ratio R10:1” value was 0.85 (active). With “GAPDH (lysine site: K227) (UniProt P04406)” the figure was 1.76 (active); with “P4HB (lysine site: K328) (UniProt P07237)”, 1.54 (active).

Consider “FZD1 (lysine site: K273) (UniProt Q9UP38)”, for which the “lysine labeling ratio R10:1” value was 4.28 (inactive).

For the target “MYH9 (lysine site: K856) (UniProt P35579)”, the “lysine labeling ratio R10:1” value was 2.68 (inactive).

UniProt P62269 (lysine site: K47): the “lysine labeling ratio R10:1” value is 1.41 (active).

As to UniProt P05787 (lysine site: K207), the “lysine labeling ratio R10:1” value is 3.47 (inactive). With “PLS3 (lysine site: K91) (UniProt P13797)” the figure was 2.1 (inactive); with “VIM (lysine site: K439) (UniProt P08670)”, 8.7 (inactive); with “LAMP1 (lysine site: K337) (UniProt P11279)”, 6.57 (inactive).

On to “GALNT7 (lysine site: K648) (UniProt Q86SF2)”, for which the “lysine labeling ratio R10:1” value is 1.92 (active). The same measure for “CD9 (lysine site: K133) (UniProt P21926)”: 5.95 (inactive); for “G6PD (lysine site: K432) (UniProt P11413)”: 1.85 (active); for UniProt Q8WXI7 (lysine site: K10462): 1.27 (active). With “CCT3 (lysine site: K203) (UniProt P49368)” the figure was 4.58 (inactive); with “PSME2 (lysine site: K15) (UniProt Q9UL46)”, 6.45 (inactive); with “IQGAP1 (lysine site: K368) (UniProt P46940)”, 3.38 (inactive).
